About 410 targets per protein were measured; listed, in parts, are those with the strongest signals and a random draw of the rest.
Key:
Assay in all cases: glycan array binding signal (z-score within array); higher = stronger binding
Settings in all cases: glycan notation: IUPAC condensed, linker removed
[1] = molecular target: Fuc(a1-2)Gal(b1-3)GalNAc(b1-3)Gal(a1-4)Gal(b1-4)Glc
In short: (§1)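 From the Consortium for Functional Glycomics database, 3228 arrays were curated, keeping only those whose protein sequence was available. Binding is given as a within-array Z-score averaged across arrays sharing a protein sequence and across linkers. Negative Z-scores can be read as non-binding.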

[2] = molecular target: Fuc(a1-2)Gal(b1-3)GlcNAc(b1-3)Gal(b1-4)Glc
In short: as §1

[3] = molecular target: Fuc(a1-2)Gal(b1-3)[Fuc(a1-4)]GlcNAc
In short: as §1

[4] = molecular target: Fuc(a1-2)Gal(b1-4)Glc
In short: as §1

[5] = molecular target: Fuc(a1-2)[Gal(a1-3)]Gal(b1-4)GlcNAc(b1-2)Man(a1-3)[Fuc(a1-2)[Gal(a1-3)]Gal(b1-4)GlcNAc(b1-2)Man(a1-6)]Man(b1-4)GlcNAc(b1-4)GlcNAc
In short: as §1

[6] = molecular target: Fuc(a1-2)[Gal(a1-4)]Gal(b1-4)GlcNAc
In short: as §1

[7] = molecular target: Fuc(a1-2)[GalNAc(a1-3)]Gal(b1-3)GlcNAc(b1-2)Man(a1-3)[Fuc(a1-2)[GalNAc(a1-3)]Gal(b1-3)GlcNAc(b1-2)Man(a1-6)]Man(b1-4)GlcNAc(b1-4)GlcNAc
In short: as §1

[8] = molecular target: Fuc(a1-2)[GalNAc(a1-3)]Gal(b1-4)[Fuc(a1-3)]GlcNAc(b1-3)GalNAc
In short: as §1

[9] = molecular target: Fuc(a1-3)[Gal(b1-4)]GlcNAc(b1-6)GalNAc
In short: as §1

[10] = molecular target: Gal(a1-3)Gal(b1-3)GlcNAc(b1-2)Man(a1-3)[Gal(a1-3)Gal(b1-3)GlcNAc(b1-2)Man(a1-6)]Man(b1-4)GlcNAc(b1-4)GlcNAc
In short: as §1

[11] = molecular target: Gal(a1-3)Gal(b1-3)GlcNAc(b1-3)GalNAc
In short: as §1

[12] = molecular target: Gal(a1-3)GalNAc
In short: as §1

[13] = molecular target: Gal(b1-3)Gal
In short: as §1

[14] = molecular target: Gal(b1-3)Gal(b1-4)GlcNAc
In short: as §1

[15] = molecular target: Gal(b1-3)GalNAc
In short: as §1

[16] = molecular target: Gal(b1-3)GalNAc(a1-3)[Fuc(a1-2)]Gal(b1-4)Glc
In short: as §1

[17] = molecular target: Gal(b1-3)GalNAc(b1-3)Gal
In short: as §1

[18] = molecular target: Gal(b1-3)GalNAc(b1-4)Gal(b1-4)Glc
In short: as §1

[19] = molecular target: Gal(b1-3)GalNAc(b1-4)[Neu5Ac(a2-3)]Gal(b1-4)Glc
In short: as §1

[20] = molecular target: Gal(b1-3)GlcNAc6S
In short: as §1

[21] = molecular target: Gal(b1-3)[Fuc(a1-4)]GlcNAc
In short: as §1

[22] = molecular target: Gal(b1-3)[GlcNAc(b1-6)]GalNAc
In short: as §1

[23] = molecular target: Gal(b1-3)[Neu5Ac(a2-6)]GalNAc
In short: as §1

[24] = molecular target: Gal(b1-4)Glc6S
In short: as §1

[25] = molecular target: Gal(b1-4)GlcNAc(b1-2)Man(a1-3)Man(b1-4)GlcNAc(b1-4)GlcNAc
In short: as §1

[26] = molecular target: Gal(b1-4)GlcNAc(b1-2)Man(a1-3)[GlcNAc(b1-4)][Gal(b1-4)GlcNAc(b1-2)Man(a1-6)]Man(b1-4)GlcNAc(b1-4)GlcNAc
In short: as §1

[27] = molecular target: Gal(b1-4)GlcNAc(b1-2)[Gal(b1-4)GlcNAc(b1-6)]Man(a1-6)[Gal(b1-4)GlcNAc(b1-2)Man(a1-3)]Man(b1-4)GlcNAc(b1-4)[Fuc(a1-6)]GlcNAc
In short: as §1

[28] = molecular target: Gal(b1-4)GlcNAc(b1-3)Gal(b1-4)GlcNAc(b1-3)GalNAc
In short: as §1

[29] = molecular target: Gal3S(b1-4)[Fuc(a1-3)]GlcNAc
In short: as §1

[30] = molecular target: Gal3S6S(b1-4)GlcNAc6S
In short: as §1

[31] = molecular target: Gal6S(b1-4)GlcNAc6S
In short: as §1

[32] = molecular target: GlcA(b1-6)Gal
In short: as §1

[33] = molecular target: GlcNAc(a1-6)Gal(b1-4)GlcNAc
In short: as §1

[34] = molecular target: GlcNAc(b1-2)Man(a1-3)[GlcNAc(b1-4)][GlcNAc(b1-2)Man(a1-6)]Man(b1-4)GlcNAc(b1-4)[Fuc(a1-6)]GlcNAc
In short: as §1

[35] = molecular target: GlcNAc(b1-3)Gal(b1-4)GlcNAc(b1-3)Gal(b1-4)GlcNAc(b1-3)Gal(b1-4)GlcNAc(b1-2)Man(a1-3)[GlcNAc(b1-3)Gal(b1-4)GlcNAc(b1-3)Gal(b1-4)GlcNAc(b1-3)Gal(b1-4)GlcNAc(b1-2)Man(a1-6)]Man(b1-4)GlcNAc(b1-4)[Fuc(a1-6)]GlcNAc
In short: as §1

[36] = molecular target: GlcNAc(b1-3)[GlcNAc(b1-4)][GlcNAc(b1-6)]GlcNAc
In short: as §1

[37] = molecular target: Man(a1-2)Man(a1-6)[Man(a1-3)]Man(a1-6)[Man(a1-2)Man(a1-2)Man(a1-3)]Man
In short: as §1

[38] = molecular target: Man(a1-3)[Man(a1-6)]Man(a1-6)[Man(a1-3)]Man
In short: as §1

[39] = molecular target: Neu5Ac(a2-3)Gal(b1-4)GlcNAc(b1-3)Gal(b1-4)[Fuc(a1-3)]GlcNAc
In short: as §1

[40] = molecular target: Neu5Ac(a2-3)Gal(b1-4)[Fuc(a1-3)]GlcNAc(b1-3)Gal(b1-4)[Fuc(a1-3)]GlcNAc(b1-3)Gal(b1-4)[Fuc(a1-3)]GlcNAc
In short: as §1

[41] = molecular target: Neu5Ac(a2-3)Gal(b1-4)[Fuc(a1-3)]GlcNAc6S
In short: as §1

[42] = molecular target: Neu5Ac(a2-6)Gal(b1-4)GlcNAc
In short: as §1

[43] = molecular target: Neu5Ac(a2-6)Gal(b1-4)GlcNAc(b1-2)[Neu5Ac(a2-6)Gal(b1-4)GlcNAc(b1-4)]Man(a1-3)[GlcNAc(b1-4)][Neu5Ac(a2-6)Gal(b1-4)GlcNAc(b1-2)[Neu5Ac(a2-6)Gal(b1-4)GlcNAc(b1-6)]Man(a1-6)]Man(b1-4)GlcNAc(b1-4)GlcNAc
In short: as §1

[44] = molecular target: Neu5Ac(a2-6)Gal(b1-4)GlcNAc(b1-3)Gal(b1-4)GlcNAc
In short: as §1

[45] = molecular target: Neu5Ac(a2-6)Gal(b1-4)GlcNAc(b1-3)GalNAc
In short: as §1

[46] = molecular target: Neu5Ac(a2-8)Neu5Ac(a2-8)Neu5Ac(a2-8)Neu5Ac(a2-3)[GalNAc(b1-4)]Gal(b1-4)Glc
In short: as §1

[47] = molecular target: Neu5Ac9Ac(a2-3)Gal(b1-4)GlcNAc
In short: as §1

[48] = molecular target: Neu5Gc(a2-8)Neu5Gc(a2-3)Gal(b1-4)GlcNAc
In short: as §1

B1: CFEM-PPl (Pichia pastoris), F2QPV1 (protein)
chain: AVATPPACLLACAAEVVKESSDCDALNNIQCICENEGSAIHACLESTCPDGLSSTALQSFEDVCESVGTEANLDE
What does the source list for B1?
glycan array binding signal (z-score) [1]: -0.182; glycan array binding signal (z-score) [2]: -0.261; glycan array binding signal (z-score) [3]: -0.299; glycan array binding signal (z-score) [4]: -0.216; glycan array binding signal (z-score) [5]: -0.252; glycan array binding signal (z-score) [6]: -0.168; glycan array binding signal (z-score) [7]: -0.271; glycan array binding signal (z-score) [8]: 2.17; glycan array binding signal (z-score) [9]: 0.273; glycan array binding signal (z-score) [10]: -0.051; glycan array binding signal (z-score) [11]: -0.151; glycan array binding signal (z-score) [12]: -0.249; glycan array binding signal (z-score) [13]: 8.35; glycan array binding signal (z-score) [14]: 4.73; glycan array binding signal (z-score) [15]: 4.58; glycan array binding signal (z-score) [16]: 0.63; glycan array binding signal (z-score) [17]: 7.59; glycan array binding signal (z-score) [18]: 11.5; glycan array binding signal (z-score) [19]: 1.48; glycan array binding signal (z-score) [20]: 0.224; glycan array binding signal (z-score) [21]: -0.109; glycan array binding signal (z-score) [22]: 1.52; glycan array binding signal (z-score) [23]: 8.06; glycan array binding signal (z-score) [24]: 0.326; glycan array binding signal (z-score) [25]: -0.158; glycan array binding signal (z-score) [26]: -0.371; glycan array binding signal (z-score) [27]: 0.199; glycan array binding signal (z-score) [28]: -0.058; glycan array binding signal (z-score) [29]: -0.308; glycan array binding signal (z-score) [30]: -0.019; glycan array binding signal (z-score) [31]: 0.881; glycan array binding signal (z-score) [32]: 1.49; glycan array binding signal (z-score) [33]: 1.68; glycan array binding signal (z-score) [34]: -0.286; glycan array binding signal (z-score) [35]: -0.05; glycan array binding signal (z-score) [36]: -0.262; glycan array binding signal (z-score) [37]: -0.274; glycan array binding signal (z-score) [38]: -0.201; glycan array binding signal (z-score) [39]: -0.181; glycan array binding signal (z-score) [40]: -0.258; glycan array binding signal (z-score) [41]: -0.175; glycan array binding signal (z-score) [42]: -0.156; glycan array binding signal (z-score) [43]: -0.31; glycan array binding signal (z-score) [44]: -0.404; glycan array binding signal (z-score) [45]: -0.218; glycan array binding signal (z-score) [46]: -0.099; glycan array binding signal (z-score) [47]: -0.318; glycan array binding signal (z-score) [48]: -0.14
